# Bioassay records from PubChem BioAssay.
# TCR activator – activators of T cell receptors; AID 504894; primary human leukocytes, anti-CD3, IL-2 HTRF, 48 h; Potency, µM (titrated, usually from 9.22 µM), most hits filed as activators; 330,000 tested, under 10 active
#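 Compounds are tested in HTS on primary human leukocytes co-incubated with a-CD3 beads for 48 hr. IL-2 output is measured by time-resolved FRET.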
# ClpP mod – qHTS Assay for Activators of ClpP; purified B. subtilis ClpP, FRET peptide cleavage, 20 min; Potency, µM (highest dose often 57.5 µM); ATP-dependent Clp protease proteolytic subunit (Bacillus subtilis (strain 168)), P80244; 340,000 compounds, 1.9% hits; active = well fitted falling curve with a large enough effect; inconclusive = small, poorly fitted or top-dose-only effect; inactive = no such curve, though single readings can be large or run the other way; also: the source files actives as falling curves though it sought activators and does not explain the sign; nearly all actives have a fitted effect of over 65% in size
# Target sequence (P80244 whole entry, looked up): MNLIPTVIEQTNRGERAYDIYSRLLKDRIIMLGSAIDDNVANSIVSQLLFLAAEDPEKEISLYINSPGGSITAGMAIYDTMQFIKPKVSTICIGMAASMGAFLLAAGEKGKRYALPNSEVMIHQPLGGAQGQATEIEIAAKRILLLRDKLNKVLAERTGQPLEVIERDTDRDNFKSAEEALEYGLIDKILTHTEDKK
#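 ClpP 10 microg/mL final, pH 8 Tris/KCl buffer with BSA, glycerol, Tween-20; compound pinned in; FRET-FV substrate; RT 20 min; Ex320/Em430; ΔFRET vs ADEP 5.8 microM, DMSO, no enzyme.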
# Glioma ERSR ind – induces the endoplasmic reticulum stress response in human glioma cells | U87-MG GRP78 promoter luciferase reporter, 16 h | Potency, µM, actives largely listed as activators | 420,000 compounds, 0.02% hits; also: series mostly up to about 76 µM; nearly all actives have a fitted effect of over 35% in size
#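 ERSR induction read as luciferase luminescence (Bright-Glo, 10 min at room temperature) in stably transfected human U87-MG glioma cells exposed to compounds for 16 h, using GRP78 as sensor.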
# A-T KAP1 phos – potential ataxia-telangiectasia treatments restoring KAP-1 phosphorylation. F2112 A-T fibroblasts, KAP-1 phosphorylation AlphaLISA; neocarzinostatin DNA damage 30 min before lysis. Potency, µM (top dose mostly 57.5 µM), most hits filed as activators. 320,000 compounds, 0.19% hits. AID 485349; also: nearly all actives have a fitted effect of over 45% in size
#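 ATM-like activity read as KAP-1 phosphorylation via AlphaLISA donor/acceptor antibody pairs after lysis and 6 hr at 25C. Cells were ATM-null patient fibroblasts (F2112, hTERT), dosed 60 min, then exposed to the DSB inducer NCS for 30 min.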
# Mito fusion act – mitochondrial division inhibition or fusion activation | S. cerevisiae fusion-defective mutant growth rescue, CellTiterGlo 48 h | 320,000 compounds, 0.23% hits | Potency, µM (top dose mostly 46.1 µM), most hits filed as activators; also: nearly all actives have a fitted effect of over 45% in size
#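 S. cerevisiae fusion-defective temperature-sensitive mutants (e.g. fzo1-1, mgm1-5) grown 48 h at 37C in YPEG (ethanol/glycerol non-fermentable) medium with 23 nl compound per well; growth rescue read as CellTiterGlo luminescence.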
# MBNL1 CUG block – inhibitors of human MBNL1 binding to CUG repeat RNA. Q9NR56. TR-FRET MBNL1-His/biotin-(CUG)12 binding, 665/545 ratio. Potency, µM (titrated, usually from 57.5 µM), actives largely listed as inhibitors. 280,000 compounds, 0.036% hits. AID 2675; active = well fitted inhibition curve with a large enough effect in the signal ratio, with a control signal flat, not every such curve was filed as active; inconclusive = small, poorly fitted or top-dose-only effect, or effect the other way, or a change in a side signal; inactive = no such curve, though single readings can be large or run the other way; the % refers to the signal ratio
# Target sequence (Q9NR56 whole entry, looked up): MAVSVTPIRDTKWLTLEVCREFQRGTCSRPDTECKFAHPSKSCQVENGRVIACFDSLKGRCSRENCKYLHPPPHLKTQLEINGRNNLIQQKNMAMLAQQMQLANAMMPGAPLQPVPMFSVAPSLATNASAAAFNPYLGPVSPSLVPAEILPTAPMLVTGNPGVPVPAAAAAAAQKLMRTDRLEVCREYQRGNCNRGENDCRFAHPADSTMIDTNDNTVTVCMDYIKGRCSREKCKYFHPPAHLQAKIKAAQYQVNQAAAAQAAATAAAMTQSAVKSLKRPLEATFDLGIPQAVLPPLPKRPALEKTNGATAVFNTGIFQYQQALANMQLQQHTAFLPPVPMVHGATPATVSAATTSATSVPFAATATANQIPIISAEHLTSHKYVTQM
#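 His-tagged MBNL1 binding to biotinylated (CUG)12 RNA was measured by TR-FRET using terbium anti-His antibody (0.055 ng/ul final) and streptavidin-XL665 (5 nM final). Compounds were titrated 92 nM to 58 uM; 60 min at room temperature.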
# Hits are given with their value; 0 = inactive; ? = inconclusive; - = no result given; ! = a repeat was not active; [ ] = dose if it differs, or a comment. Shown are actives, neighbours in structure and some others; about 1.8% of the full set was active somewhere. Unless noted, calls follow the shape of the dose curve; as a rule, active = well fitted curve in the direction sought with a large enough effect; inconclusive = small, poorly fitted or top-dose-only effect, or another doubt; inactive = no such curve, though single readings can be large; an effect the other way counts as inactive or inconclusive.
SMILES,TCR activator,ClpP mod,Glioma ERSR ind,A-T KAP1 phos,Mito fusion act,MBNL1 CUG block
C/C(=N\NC(=O)c1c(Cl)c(C)nn1C)c1ccc(NC(=O)COc2ccc(Cl)cc2C)cc1,0,25.1µM,0,0,0,0
Cc1nnc(NC(=O)c2sc3ccccc3c2Cl)s1,0,0,0,0,0,0
c1ccc(CCc2nc3ccccc3[nH]2)cc1,0,0,0,0,0,0
O=C(Nc1ncc2c(n1)-c1ccccc1CC2)c1ccc(Cl)cc1,0,28µM,0,0,0,0
COc1ccc(CNc2nc3nc(C)cc(C)n3n2)cc1OC,0,0,0,0,0,0
CCOC(=O)C1CCCN(C(=O)c2cnn(-c3nccc(-c4cc(C)sc4C)n3)c2C)C1 (configuration not stated),-,-,0,-,-,-
CC(=O)Nc1ccc2oc(-c3cc(F)c(F)cc3Cl)nc2c1,0,17.8µM,0,0,0,?
Cc1cccc(OC(C)C(=O)NCc2ccc(S(N)(=O)=O)cc2)c1 (configuration not stated),0,3.2µM,0,0,0,0
Cc1ccc2nc(-c3ccc(NC(=O)COC(=O)c4ccc(Br)o4)cc3)sc2c1,0,8.9µM,0,0,0,0
COc1cc(O)ccc1CN1CCc2nnc(C(C)NC(=O)c3cc(F)ccc3F)n2CC1 (configuration not stated),-,-,0,-,-,-
CC1=C(C(=O)Nc2ccccc2)C(c2ccc3c(c2)OCO3)C2=C(CCCC2=O)N1 (configuration not stated),0,0,0,0,0,0
CC(C)C(=O)Nc1ccc(NC(=S)NC(=O)c2ccc([N+](=O)[O-])cc2)cc1,0,0,0,0,0,?
CN(CCC#N)c1ccc(/C=C/c2ccnc3ccccc23)cc1,-,0,0,-,-,-
CCCN(CCC)c1ccc(/C=C/c2ccnc3ccccc23)cc1,-,0,0,-,-,-
COc1cc(-c2nc3ccc(C)cn3c2NCc2ccccc2)ccc1-c1cccc(Cl)c1,0,0,0,?,-,-
Cc1ccc(S(=O)(=O)c2cn(C)c3cc(N4CCOCC4)c(F)cc3c2=O)cc1,0,0,0,0,0,0
N#Cc1nc(COc2ccccc2F)oc1NCc1ccc(F)cc1,0,0,0,32µM,0,0
Cc1ccc(OCC(=O)Nc2cccc(S(=O)(=O)NC3=NCCCCC3)c2)cc1C,0,14µM,0,0,0,0
CC(C)[C@H](NC(=O)c1ccccc1Cl)C(=O)OCc1cc([N+](=O)[O-])cc2c1OCOC2,0,22.4µM,0,0,0,0
N#CC1=C(N)N(c2ccccc2)C(c2ccco2)C1(C#N)C#N (configuration not stated),0,14µM,0,0,0,0
O=c1c2ccccc2nc2n1CCCN2,0,-,0,0,?,0
Cc1csc(NC(=O)CSc2nnc(-c3ccc(S(=O)(=O)N4CCCC4)cc3)o2)n1,0,28µM,0,0,0,0
COCC1CCCN(Cc2ccc3c(c2)CN(C(=O)c2cccnc2OC)CCO3)C1 (configuration not stated),-,-,0,-,-,-
Cc1ccc(S(=O)(=O)c2cn(C)c3cc(N4CCN(C)CC4)c(F)cc3c2=O)cc1,0,25µM!,0,0,0,0
CCCCCCCCCCCCC/C=C/[C@@H](O)[C@H](CO)NCCCCCCCC,-,-,0,-,-,-
SMILES,TCR activator,ClpP mod,Glioma ERSR ind,A-T KAP1 phos,Mito fusion act,MBNL1 CUG block
CC1CCCN(Cc2c(O)ccc3c4c(c(=O)oc23)CCCC4)C1 (configuration not stated),0,0,0,0,0,0
CCOC(=O)NCCOc1ccc(Oc2ccccc2)cc1,-,-,0,-,-,-
CC1(c2ccccn2)Nc2ccccc2-c2nc3ccccc3n21 (configuration not stated),0,0,0,0,0,0
COCCCN(Cc1ccco1)C(=O)c1cc2c(s1)-c1ccccc1OC2,-,0,0,-,-,-
Cc1ccc(S(=O)(=O)c2cn(Cc3ccccc3)c3cc(N4CCCCC4)c(F)cc3c2=O)cc1,-,?,0,-,-,-
[O-][n+]1ccccc1SSc1cccc[n+]1[O-],-,-,0,-,-,-
COC(=O)N1C(=O)[C@@](c2ccccc2)(C2CCCC2)N1C(=O)OC,0,0,0,25µM,0,0
COc1ccc(-c2n[nH]c(=S)o2)c(OC)c1,0,25µM,0,0,0,0
C=C[C@@H]1c2cc(C)ccc2N(S(=O)(=O)c2ccc(C)cc2)[C@H](c2ccc(C(C)(F)F)cc2)C1(C#N)C#N,-,0,0,-,-,-
Cc1ccc2nc(-c3ccccn3)oc2c1,0,0,0,0,0,0
COc1ccc(O)c(CN2CCC3(CC2)c2ccccc2[C@@H](NC(=O)c2cccc(F)c2)[C@@H]3OC)c1,-,-,0,-,-,-
CC(C)c1nn2c(=O)cc(COC(=O)c3ccccc3NC(=O)c3cccc(Cl)c3)nc2s1,-,10µM,0,-,-,-
CCOC(=O)C1CCCN(C(=O)CCC(=O)Nc2ccc3nc(N4CCOCC4)cc(C)c3c2)C1 (configuration not stated),0,8.9µM,0,0,0,0
O=C(NCc1ccccc1)c1csc(-c2cccnc2)n1,0,0,0,0,0,0
Cc1ccc(S(=O)(=O)NCCCCCC(=O)Nc2ccccc2C)cc1,0,0,0,0,0,0[11.5 µM]
CC(C)(C)c1ccc(/C=C/C(=O)N2CCOCC2)cc1,0,22.4µM,0,0,0,0
Cc1ccc(-n2nc(CO)c(C(=O)NC(C)CCCc3ccccc3)n2)cc1C (configuration not stated),-,35µM,0,-,-,-
Oc1ccccc1-c1nc(-c2cccs2)c(-c2cccs2)[nH]1,-,14.1µM,0,-,-,-
Cc1ccc(Nc2nc(-c3ccc(S(=O)(=O)N4CCOCC4)cc3)cs2)cc1Cl,0,16µM,0,0,0,0
C=CCSC1=Nc2cc(OC)c(OC)cc2C2=NC(=O)CN12,0,0,0,0,0,0
CCN1CCn2c3c(c4cc(Cl)ccc42)CCCC31 (configuration not stated),0,16µM,0,0,0,0
Clc1ccc2[nH]c3c(N4CCC5(CC4)OCCO5)ncnc3c2c1,0,13µM,0,0,0,0
Cc1cc(N2CCCCCC2)nc2ccc(F)cc12,0,28µM,0,-,-,-
Nc1c2c(nc3ccn(-c4ccccc4)c(=O)c13)CCCCC2,0,28.2µM,0,0,0,0
c1ccc(CCSc2ncnc3nc[nH]c23)cc1,0,0,0,0,18µM,0[11.5 µM]
CC(=O)C(C)Oc1cc(C)cc2oc(=O)c(C)c(C)c12 (configuration not stated),-,3.16µM,0,0,0,0
O=C1CCC[C@@H]2[C@@H](Cc3ccccc3)[C@@H](Nc3ccccc3)C[C@@H]3CCN1[C@@H]32,-,0,0,-,-,-
C=C1C=C(C(F)F)n2ncc(C(=O)NCc3ccccc3OC)c2N1,-,0,0,-,-,-
